NALP1 yeast inh – NALP1 inflammasome inhibitors in reconstituted yeast, colorimetric, S. cerevisiae, triplicate retest; S. cerevisiae NALP1/ASC/caspase-1 growth, X-gal OD620, 72 h; inhibition, % at 10 µM; 280,000 compounds, 0.61% hits; in the data active = inhibition mostly above about 24%, no sharp cut-off; inactive = mostly below about 32%
NLRP3 yeast inh – NALP3 inflammasome inhibitors in reconstituted yeast, primary screen, luminescence, uHTS. AID 2825, 2010. 330,000 compounds, 0.39% hits. inhibition, % at 10 µM. Yeast reconstituted NLRP3/ASC/caspase-1, beta-gal luminescence, 24 h;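 active = inhibition of 50% or more; inactive = inhibition below 50%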
tim10-1 inh – growth inhibitors of tim10-1 mutant yeast, primary screen, luminescence, uHTS. S. cerevisiae tim10-1 ts strain growth, BacTiter-Glo, 24 h. inhibition, % at 20 µM. 330,000 compounds, 2.2% hits;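 active = inhibition of at least 40%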;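 also: mutant grown at 25 °C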
TIM10 inh – growth inhibitors of isogenic TIM10 control yeast, primary screen, counter-screen for tim10-1 yeast inhibitor project, luminescence, uHTS; S. cerevisiae TIM10 strain growth, BacTiter-Glo luminescence, 24 h; inhibition, % at 10 µM; 330,000 compounds, 1.4% hits;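 active = inhibition of 40% or more at the single tested concentration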;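 also: wild-type TIM10 isogenic control strain grown at permissive 25 °C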
tim23-1 inh – growth inhibitors of tim23-1 mutant yeast, primary screen, luminescence, uHTS | S. cerevisiae tim23-1 growth, BacTiter-Glo luminescence, 24 h | 330,000 compounds, 1.3% hits | inhibition, % at 20 µM;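 active = growth inhibition of the mutant yeast at or above 50%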;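 also: temperature-sensitive mutant grown at 25 °C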
tim10-1 conf – growth inhibitors of tim10-1 mutant yeast, confirmation, single concentration, luminescence, S. cerevisiae; shares compounds with tim10-1 inh; S. cerevisiae tim10-1 ts strain growth, BacTiter-Glo, 24 h; inhibition, % at 20 µM; 7,400 compounds, 56% hits; AID 463213, 2010;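 active = inhibition of yeast growth at or above a set limit in either of two repeat tests at 20 µM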;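 also: tim10-1 mutant grown at permissive 25 °C to find synthetic lethal compounds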
Numbers stand for hits; – = inactive; · = not tested or not shown. Hits are enriched below; roughly 4% of the tested compounds scored in any of these assays.

SMILES	NALP1 yeast inh	NLRP3 yeast inh	tim10-1 inh	TIM10 inh	tim23-1 inh	tim10-1 conf
O=C(Nc1ccnn1C1CCN(CCCc2ccccc2)CC1)c1ccccc1Cl	–	–	–	–	–	·
Cc1ccc(S(=O)(=O)N/N=C\c2cc([N+](=O)[O-])ccc2Cl)cc1	–	–	46	–	–	32
O=[N+]([O-])c1ccc(C2CC(c3ccccc3)=Nc3ccccc3S2)cc1 (centres undefined)	–	–	43	–	–	–
CCOc1ccc(CNC(=O)C2CCCN(S(=O)(=O)N3CC(C)CC(C)C3)C2)cc1OC (centres undefined)	–	–	–	–	–	·
COc1cc2c(C(=O)N3CCN(C)CC3)c(C)n(-c3ccccc3)c2cc1Br	–	–	50.2	–	–	–
Cc1ccc(N2C(=O)c3cccc4c([N+](=O)[O-])ccc(c34)C2=O)c2cccnc12	·	–	–	–	–	·
O=C(CCSc1ccc(Cl)cc1)N1CCN(S(=O)(=O)c2ccccc2)CC1	·	–	–	–	–	·
Cc1ccc(N2C(=O)C3Sc4[nH]c(=O)sc4C(c4ccccc4)C3C2=O)cc1 (centres undefined)	–	–	–	–	–	·
Cc1c(C(=O)NC2CC2)oc2ccc(S(=O)(=O)N3CCCCCC3)cc12	–	–	48.8	–	–	38.0
CCCCOc1cccc(-c2cc(C(=O)NNC(=S)NCC)c3ccccc3n2)c1	–	–	41	–	–	37
Cc1c(OCC(=O)NCCCN2CCOCC2)ccc2c3c(c(=O)oc12)CCC3	–	–	48	–	–	–
O=C(c1noc2c1CCc1ccccc1-2)N1CCCc2ccccc21	–	–	42	–	–	–
CCOc1ccccc1NC(=O)/C(C#N)=C/c1c(C)nn(-c2ccccc2)c1Cl	–	–	–	–	–	·
COc1cc2ccccc2cc1C(=O)N(CCN(C)C)c1nc2c(OC)ccc(OC)c2s1	–	–	46	–	–	–
COc1cc2cc(/C=C/C(=O)c3ccco3)c(Cl)nc2cc1OC	–	–	–	–	–	·
CC(C)CN(C(=O)COC(=O)CCc1nc2ccccc2s1)c1c(N)n(Cc2ccccc2)c(=O)[nH]c1=O	·	–	–	–	–	·
COCCOC1CCN(C(=O)C2CCC(=O)N(CCc3ccccc3)C2)CC1 (centres undefined)	–	–	–	–	–	·
CCOCC(=O)Nc1nc2ccc(OCC)cc2s1	–	–	–	–	–	·
O=C(Nc1ccncc1)c1ccc(NS(=O)(=O)c2ccc3[nH]c(=O)[nH]c3c2)cc1	–	–	–	–	–	·
Nc1nnc(-c2ccccc2)s1	–	–	91.6	–	–	–
CCOC(=O)N/N=C\c1ccc(C)s1	–	–	–	–	–	·
CCOC(=O)c1ccc(NC(=S)NCCc2ccccc2)cc1	–	–	41	–	–	–
CC(=O)NC12CC3CC(C1)CC(C(=O)Oc1ccc(N(C)S(=O)(=O)c4cc(C)ccc4C)cc1)(C3)C2	·	–	–	–	–	·
COc1ccc(CC(=O)OCC(=O)Nc2ccc3c(c2)OCO3)cc1	–	–	–	–	–	·
CC1=NN(c2ccccc2)C(=O)/C1=C\C=C1/N(C)c2ccccc2C1(C)C	–	–	42	–	–	–
SMILES	NALP1 yeast inh	NLRP3 yeast inh	tim10-1 inh	TIM10 inh	tim23-1 inh	tim10-1 conf
CCn1c2ccccc2c2nnc(SCc3ccccc3)nc21	–	–	44	–	–	–
c1ccc(OCc2nnc3sc(-c4cccs4)nn23)cc1	–	–	47	–	–	–
CCOc1ccc(NC(=O)CN(C)c2nnnn2-c2ccccc2)cc1OCC	–	–	–	–	–	·
COc1ccc(CNC(=O)CN(C(=O)CCC(=O)Nc2nccs2)c2ccccc2C)cc1	–	–	–	–	–	·
CCCCCCCNC(=O)C1(CC2CC(c3ccc(Cl)cc3)=NO2)CCN(C(=O)c2cc(OCC)c(OCC)c(OCC)c2)CC1 (centres undefined)	–	–	–	–	–	·
CCc1nn(-c2ccccc2)c(=S)c2ccccc12	–	–	46	–	–	52
CCn1c(=O)n(CC)c2cc(N3CCCC3)c(NC(=O)c3cc(Br)ccc3OC)cc21	–	–	44	–	–	–
O=C(NC1CCSC1=O)C1CC(=O)N(c2ccc(F)cc2)C1 (centres undefined)	–	–	–	–	–	·
CCN(CC)C(c1ccc(C)cc1)c1nnnn1C1CCCCC1 (centres undefined)	–	–	44	–	–	–
CCOC(=O)c1ccc(NC(=O)CNNC(=O)COc2ccccc2C)cc1	·	–	–	–	–	·
Cc1nn(-c2cccc(Cl)c2)c2c1C(c1ccncc1)C(C#N)=C(N)O2 (centres undefined)	–	–	–	–	–	·
CCCC(=O)N(CCN1CCOCC1)c1nc2c(C)ccc(C)c2s1	–	–	42	–	–	–
CCNC(=S)NNC(=O)c1cc(-c2cccnc2)nc2ccccc12	–	–	55	–	–	41
CCN1CCCC1CN(Cc1cc2ccc(C)cc2[nH]c1=O)C(=S)Nc1ccccc1OC (centres undefined)	–	–	–	–	–	·
Cn1cnc([N+](=O)[O-])c1NC(C)(C)C	–	–	–	–	–	·
COc1ccc(/C=N/NC(=O)CCn2c3ccccc3c3ccccc32)cc1O	–	–	45	–	–	–
CC1(C)CC(=O)C(C=NCCN2CCN(CC(=O)Nc3ccc(Cl)cc3)CC2)=C(O)C1	–	–	–	–	–	·
O=C(NC(=S)Nc1ccccc1N1CCCCC1)c1ccc(-c2cccc([N+](=O)[O-])c2)o1	–	–	41	–	–	–
CC(C)(C)c1ccc(COn2c(=O)c(-c3ccco3)[n+]([O-])c3ccccc32)cc1	–	–	49.7	–	–	–
COc1cc(/C=N/Nc2ccc(C(F)(F)F)cn2)cc(OC)c1O	–	–	–	–	–	·
CC(C)c1ccc(S(=O)(=O)N2CCN(CC(=O)c3ccc(O)c(O)c3)CC2)cc1	–	–	50	–	–	–
COc1ccc(C(=O)O/N=C(/C)c2cccs2)cc1	–	–	–	–	–	·
O=C(C[C@H]1C/C=C\CC[C@@H](Cc2ccc(F)cc2)C(=O)O[C@H](c2ccccc2)CNC1=O)N[C@H](CO)Cc1ccccc1	·	–	–	–	–	·
Cc1ccc(-n2nnnc2SCC(=O)N2CCc3ccccc3C2)c(C)c1	–	–	44	–	–	32
CCOc1ccccc1NC(=S)NCCc1ccccc1	–	–	42.2	–	–	–
SMILES	NALP1 yeast inh	NLRP3 yeast inh	tim10-1 inh	TIM10 inh	tim23-1 inh	tim10-1 conf
Cc1ccc(NC2CCCCC2NS(=O)(=O)c2ccccc2)c(C)c1 (centres undefined)	–	–	44	–	–	–
Cc1c(C(=O)NCC2COc3ccccc3O2)oc2ccc(S(=O)(=O)N3CCOCC3)cc12 (centres undefined)	–	–	42.1	–	–	–
O=C(CSc1nnc(NC2CCCCC2)s1)N1CCOCC1	·	–	–	–	–	·
COc1cccc(CN2CC(C(=O)NC3CCC(O)CC3)CCC2=O)c1 (centres undefined)	–	–	–	–	–	·
Cc1cc(N)n2ncc(-c3ccc(F)cc3)c2n1	–	–	50	–	–	39
CCc1ccc(-c2csc(NC(=O)C3CC(=O)N(c4ccc5c(c4)OCCO5)C3)n2)cc1 (centres undefined)	–	–	47	–	–	–
COc1ccccc1-c1oc2ccccc2c1C#CCO	·	–	–	–	–	·
